This is a sample that favours compounds with a hit; in the whole collection about 1.8% have one here.
Neddylation inh: cullin neddylation inhibition; inhibition, % at 25 µM; AID 651699; TR-FRET cullin neddylation, biochemical; 0.58% of 360,000 active; P61081+Q13564; in the data active = inhibition above about 36%
H9c2 protect: myocardial damage modulation in H9c2 cells; H9c2 cardiomyocytes, H2O2 injury protection, ATPLite, 2 h; protection from H2O2 cell death, % at 20 µM; 0.63% of 360,000 active;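 active = compounds giving at least 50% protection of heart cells from peroxide-induced death in the single-dose screen, raw or plate-pattern-corrected value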;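 note: 0% = DMSO wells with peroxide and 100% = DMSO wells without peroxide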
HDAC3 inh: inhibitors of human histone deacetylase 3; O15379; recombinant HDAC3, fluorogenic peptide/trypsin coupled, fluorescence; inhibition, % at 8.3 µM; 0.15% of 320,000 active; AID 2718; in the data active = inhibition above about 26%, passing the limit was not always enough
GRK2 inh: human GRK2 inhibition via aptamer displacement | 0.59% of 330,000 active | AID 488847 | bead flow cytometry, FAM-aptamer displacement from GRK2 | P25098 | inhibition of aptamer binding, % at 10 µM;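 active = inhibition of aptamer binding above 40%, roughly 3 SD of noise, on plates passing a quality check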;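 note: median bead fluorescence of bound FAM aptamer so fluorescent compounds give negative values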
Target sequence (P25098 whole entry, looked up): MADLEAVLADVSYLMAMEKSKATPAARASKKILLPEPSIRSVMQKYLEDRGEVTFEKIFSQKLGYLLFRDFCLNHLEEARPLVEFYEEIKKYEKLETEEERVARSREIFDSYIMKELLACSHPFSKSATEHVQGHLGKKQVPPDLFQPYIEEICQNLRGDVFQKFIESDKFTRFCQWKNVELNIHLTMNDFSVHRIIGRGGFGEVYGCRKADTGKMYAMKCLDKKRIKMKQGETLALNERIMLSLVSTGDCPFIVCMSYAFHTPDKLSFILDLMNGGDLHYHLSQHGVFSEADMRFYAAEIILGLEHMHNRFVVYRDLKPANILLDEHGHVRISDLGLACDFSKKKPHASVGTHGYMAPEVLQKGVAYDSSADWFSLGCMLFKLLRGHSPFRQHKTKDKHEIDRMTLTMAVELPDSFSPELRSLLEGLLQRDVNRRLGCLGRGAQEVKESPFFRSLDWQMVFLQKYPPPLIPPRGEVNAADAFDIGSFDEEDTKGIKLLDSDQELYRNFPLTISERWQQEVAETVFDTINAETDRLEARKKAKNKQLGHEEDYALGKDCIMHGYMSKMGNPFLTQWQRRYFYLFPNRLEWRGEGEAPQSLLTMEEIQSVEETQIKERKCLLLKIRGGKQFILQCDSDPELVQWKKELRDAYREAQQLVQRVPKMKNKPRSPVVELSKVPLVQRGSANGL
GRK2 CP1: confirmation of human GRK2 inhibitors displacing RNA aptamer; shares compounds with GRK2 inh; bead-bound GRK2, FAM-aptamer displacement, flow cytometry; aptamer displacement, % at 10 µM; 4% of 2,000 active;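 active = aptamer displacement above 40%, near three times the noise of non-fluorescent compounds, on plates passing quality checks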;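 note: negative values mostly reflect intrinsic compound fluorescence rather than true enhancement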
FAM quench CP1: counter-screen for GRK2 aptamer inhibitors: fluorescent aptamer quenchers | Carboxyfluorescein RNA aptamer on beads, flow cytometry quenching; active compounds read low | 2,000 tested, under 10 active | shares compounds with GRK2 inh | AID 504580 | fluorescence response (% of DMSO), % at 10 µM;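 active = compounds that quench the bead-bound fluorescent RNA probe, cutting fluorescence to under half of the solvent control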;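 note: counterscreen run without GRK2 so only probe quenching by compound is measured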
GRK2 confirm 2: confirmation of human GRK2 inhibitors binding RNA aptamer site; inhibition of aptamer binding, % at 10 µM; 360 tested, under 10 active; bead-bound GRK2, FAM-aptamer displacement, flow cytometry; shares compounds with GRK2 inh;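 active = inhibition of aptamer binding above 40%, about triple the noise seen with nonglowing compounds, on plates passing quality control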;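 note: negative values mostly come from compounds that fluoresce themselves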
FAM quench SP: aptamer fluorescence quenching in GRK2 counter-screen; shares compounds with GRK2 inh; carboxyfluorescein RNA aptamer beads, flow cytometry quenching; active compounds read low; fluorescence response vs DMSO, % at 10 µM; 360 tested, under 10 active;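 active = response vs DMSO under 50%, meaning signal dropped by over half, treated as fluorescence quencher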;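 note: labelled aptamer on streptavidin beads without GRK2 as a quench counter-screen; 100% = bead fluorescence of DMSO wells and lower means quenching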
An asterisk follows results filed as active; · = no result shown; ! = repeats disagree.

SMILES | Neddylation inh | H9c2 protect | HDAC3 inh | GRK2 inh | GRK2 CP1 | FAM quench CP1 | others
O=c1c2c3nc4ccccc4nc3n(/N=C/c3ccccn3)c2ncn1-c1ccccc1 | -44 | 35 | 0 | 0 | · | ·
O=C(COc1cccnc1[N+](=O)[O-])NC1CCS(=O)(=O)C1 (stereo unspecified) | -12 | 3 | -2 | 70* | · | · | GRK2 confirm 2=-43;FAM quench SP=101
Cn1c(Oc2ccccc2)c(C=O)c2ccccc21 | -5 | 0 | 1 | 53* | -7 | 97
Cc1oc(-c2ccccc2Cl)nc1CSc1nc2c(c(=O)[nH]1)CCC2 | -14 | 10 | -2 | 56* | 7 | 99
Nc1nc(COC(=O)C2CCN(C(=O)c3ccc(Cl)cc3)CC2)nc(Nc2ccccc2)n1 | 8 | 0 | 0 | 0 | · | ·
CCN1CCN(CC(=O)N2N=CCC2c2ccccc2)CC1 (stereo unspecified) | 7 | 0 | -1 | 100* | 0 | 100
CCC(=O)N1CCc2cc(S(=O)(=O)CCC(=O)Nc3ccc(CC)cc3)ccc21 | 0 | 6 | 2 | 1 | · | · | GRK2 confirm 2=12;FAM quench SP=99
CC(=O)CCN1C(=O)NC2(CCCc3ccccc32)C1=O (stereo unspecified) | 1 | -2 | -1 | 58* | · | · | GRK2 confirm 2=-33;FAM quench SP=99
CC(=O)Nc1ccc(C(=O)CN2C(=O)NC3(CCCc4ccccc43)C2=O)c(F)c1 (stereo unspecified) | -6 | 7 | 4 | 27 | 0 | 104
CC(=O)NC1C(=O)N(CCN2CCOCC2)c2ccc(Cl)cc21 (stereo unspecified) | 8 | -3 | -1 | 98* | -2 | 99
Cn1c(C(=O)OC(C(=O)NC2CCCCC2)c2cccnc2)cc2sccc21 (stereo unspecified) | -31 | 16 | 3 | 0 | · | ·
Cc1ncc(CO)c2c1Oc1nc(-c3ccccc3)nc(SCC(=O)N3CCOCC3)c1C2 | -10 | 33 | -8 | 3 | · | ·
Cc1cccc(C(=O)n2c(=S)nc3ccccn32)c1 | -5 | -30 | 6 | 49* | -15 | 97
Nc1nc(=S)ss1 | 0 | 29 | · | · | · | ·
CCC(=O)c1ccc(OCC(=O)OCC(=O)c2cc(C)n(C3CC3)c2C)cc1 | 12 | -7 | 4 | 0 | · | ·
NC(=S)Nc1cc2ccccc2c2ccccc12 | -31 | 18 | -24 | 3 | · | ·
CCOc1c2ccc(C(=O)NCc3ccc4c(c3)OCO4)cc2nn1CCOC | · | 11 | -24 | 2 | · | ·
CC(/C=C/c1cccc([N+](=O)[O-])c1)=N/NC(=O)c1cccnc1 | -26 | 39 | 4 | 1 | · | ·
COc1cc(-c2cc(NC=O)c3ncc(-c4ccc(F)cc4)n3c2)cc(OC)c1OC | 11 | 35 | · | · | · | ·
N[C@H]1CONC1=O | · | · | -2 | 4 | -1 | 101
COc1ccccc1N(Cc1cc(=O)[nH]c2ccccc12)C(=O)C(C)C | -11 | 1 | 1 | 1 | · | ·
CCOc1ccc2nc(NC(=O)CCn3cccc3)sc2c1 | -98 | -8 | 0 | 34 | 3 | 98
COc1ccc(CCC(C)Nc2cccc(F)c2)cc1 (stereo unspecified) | -5 | -7 | 15 | 0 | · | ·
Nc1nc(NCCO)nc(NCc2ccccc2)c1[N+](=O)[O-] | -7 | 9 | 7 | 97* | 4 | 96
O=C(Oc1cc(=O)oc2ccccc12)c1ccccc1 | -2 | 0 | 3 | 100* | -1 | 92
SMILES | Neddylation inh | H9c2 protect | HDAC3 inh | GRK2 inh | GRK2 CP1 | FAM quench CP1 | others
CC(Oc1ccccc1F)c1nnc(SCC(=O)NCc2ccc3c(c2)OCO3)o1 (stereo unspecified) | 13 | 1 | 6 | 0 | · | ·
O=C(COc1ccc(Cl)cc1Cl)Nc1cccc(-c2ccc(N3CCOCC3)nn2)c1 | -71 | -11 | · | · | -2 | 93
CC(=Nc1ccccc1)C1=C(O)CCCC1=O | -4 | -5 | 0 | 35 | 4 | 97
O=C(CCN1C(=O)C2CC=CCC2C1=O)OCC(=O)c1ccc(F)cc1 (stereo unspecified) | -18 | 23 | 3 | 1 | · | ·
Fc1ccccc1N1CCN(C(c2ccncc2)c2nnnn2C2CCCC2)CC1 (stereo unspecified) | -10 | 2 | 0 | 53* | -2 | 104
Cc1cccc(-n2ncc3c(=O)[nH]c(SCC(=O)NCCC4=CCCCC4)nc32)c1 | -65 | 7 | 0 | 0 | · | ·
COc1ccc(C2CC(c3cccs3)=NN2C(=O)CCC(=O)O)cc1 (stereo unspecified) | 11 | 4 | -12 | 1 | · | ·
Cc1sc2ncnc(NCCCO)c2c1C | -2 | -16 | 5 | 29 | -2 | 103
CN1Cc2sc(N)c(C#N)c2CC1(C)C | 12 | -5 | -2 | 52* | 3 | 97
CCN(/N=C/c1ccc(Cl)cc1)c1cc(=O)n(C)c(=O)[nH]1 | 18 | -2 | 4 | 92* | -8 | 95
Cn1c(N2CCN(C(c3ccccc3)c3ccccc3)CC2)nc2ccccc21 | -2 | 5 | 2 | 98* | -2 | 151
CCCC(=O)Nc1nc2ccc(OCC)cc2s1 | -24 | -17 | -4 | 1 | · | ·
Cc1cccc(C)c1NC(=O)CSc1nnc(-c2ccco2)c(-c2ccco2)n1 | 2 | 0 | 4 | 47* | 14 | 100
CCCCNC(=S)N/N=C/c1ccc(C)s1 | 4 | 5 | 7 | 4 | · | ·
C[C@H](NC(=O)c1nc[nH]c1C(=O)N[C@@H](C)C(=O)OC(C)(C)C)C(=O)OCc1ccccc1 | -20 | -2 | 5 | 1 | · | ·
CCCCNCCOCCOc1ccc(C)cc1Br | -2 | 10 | -3 | 3 | · | ·
COc1ccc([C@H]2CC(=O)C=C(c3ccccc3Oc3ccccc3)C2)cc1 | -18 | -8 | 11 | 60* | -2 | 95
Cc1cccc(C)c1OCCCCN1CCNCC1 | -1 | 3 | -3 | 42* | -5 | 99
